Data published in PubChem BioAssay (NCI).
About 83,000 compounds went through this panel and 20% of them were active in at least one assay; those are over-represented in the sample as a whole.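 Growth was measured after 48 h exposure to one concentration of compound in 96-well plates. Values under 10 count as active.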 Values without a mark were called inactive. Active and inactive are the calls of the source.

tested on: HL-60(TB) leukemia; experiment: NCI-60 one-dose screen, 48 h (100 = growth as untreated, 0 = no growth, -100 = all killed); settings: 10 µM unless noted

Structure (SMILES) | growth
C(=N\Nc1ncc(-c2cc3cc4c(cc3o2)OCO4)s1)/c1ccco1 | 16.2%
CC[C@H](CC[C@@H](C)[C@H]1CC[C@H]2[C@@H]3CC[C@@H]4CC(=O)/C(=C\c5ccncc5)C[C@]4(C)[C@H]3CC[C@]12C)C(C)C | 83.1%
COc1ccccc1NS(=O)(=O)c1ccc2oc(SC(C)C)nc2c1 | 53.6%
CCOC(=O)c1ccccc1SC(C[N+](=O)[O-])c1ccccc1 (centres undefined) | 89.7%
Cc1c(Cl)cccc1NCN1C(=O)c2ccccc2C1=O | 113%
O=C1NC(=O)C(c2ccc(Cl)cc2Cl)N1 (centres undefined) | 107%
CCN1CCN(CCNc2nccc(-c3c(-c4ccc(F)c(OC)c4)nc4sccn34)n2)S1(=O)=O | 89.1%
C/C(=N\O)c1ccc(NC(=O)CSc2nnc(-c3cc(-c4ccc(S(C)(=O)=O)cc4)nc4ccccc34)n2-c2ccccc2)cc1 | 84%
BrC1CC(Br)c2c1c1c(c3c2C(Br)CC3Br)C(Br)CC1Br (centres undefined) | 55.7%
CS(=O)(CCCCN=C=S)=NC(=O)c1c(F)c(F)c(F)c(F)c1F (centres undefined) | 72.5%
Cc1c(O)nc(N)[nH]c1=O | 137%
COc1ccc(Cl)cc1Nc1nc(C(F)(F)F)ccc1C(=O)N/N=C/c1cccnc1 | 21.8%
C=CCOC(=O)C1=C(C)NC2=C(C(=O)CCC2)C1c1ccc(F)cc1 (centres undefined) | 87.8%
C=C1C(=O)O[C@H]2[C@H]1CC/C(Cn1cc(Cn3ccc4ccccc43)nn1)=C\CC[C@@]1(C)O[C@@H]21 | -48.5% (active)
